Screening results: PubChem BioAssay, The Scripps Research Institute Molecular Screening Center
Hits are enriched below; roughly 1.1% of the tested compounds scored in any of these assays.
MOR-DOR inv ag-1 = mu-delta opioid heterodimer inverse agonism | cell-based MOR-DOR heterodimer luminescence | inhibition, % at 9.3 µM | 340,000 tested, 0.21% active | AID 504357; in the data active = inhibition above about 22%, passing the limit was not always enough;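 also: 0% = cells with DMSO and 100% = wells without cells with DMSO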
Target sequence (P35372 whole entry, looked up): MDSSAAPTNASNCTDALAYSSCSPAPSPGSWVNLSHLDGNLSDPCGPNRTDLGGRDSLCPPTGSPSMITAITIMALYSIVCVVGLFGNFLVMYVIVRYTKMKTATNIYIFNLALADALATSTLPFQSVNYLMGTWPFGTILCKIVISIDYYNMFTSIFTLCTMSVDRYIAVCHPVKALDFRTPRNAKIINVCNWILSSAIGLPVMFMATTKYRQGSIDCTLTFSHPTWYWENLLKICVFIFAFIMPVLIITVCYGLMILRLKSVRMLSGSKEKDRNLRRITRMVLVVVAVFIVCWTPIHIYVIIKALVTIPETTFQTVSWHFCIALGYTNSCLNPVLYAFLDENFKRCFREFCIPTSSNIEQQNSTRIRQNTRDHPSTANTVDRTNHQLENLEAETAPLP
Target sequence (P41143 whole entry, looked up): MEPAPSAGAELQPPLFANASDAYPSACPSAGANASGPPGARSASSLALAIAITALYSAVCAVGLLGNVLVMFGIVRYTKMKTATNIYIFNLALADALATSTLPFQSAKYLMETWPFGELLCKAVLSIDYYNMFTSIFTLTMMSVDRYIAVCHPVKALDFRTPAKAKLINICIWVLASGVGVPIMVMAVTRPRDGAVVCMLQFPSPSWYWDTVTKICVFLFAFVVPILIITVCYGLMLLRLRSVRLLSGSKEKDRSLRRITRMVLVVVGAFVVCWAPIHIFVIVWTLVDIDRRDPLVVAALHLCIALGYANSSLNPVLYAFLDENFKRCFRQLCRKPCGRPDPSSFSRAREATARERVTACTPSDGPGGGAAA
HTR5A ag = activates human HTR5A in OPRM1-OPRD1 agonist counter-screen | HTR5A agonist assay, luminescence, cell-based | AID 504692 | 340,000 tested, 0.61% active | P47898 | activation, % at 9.3 µM; in the data active = activation mostly above about 9.5%, no sharp cut-off; inactive = mostly below about 7.6%;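 also: 0% = cells with vehicle only and 100% = reference agonist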
HTR5A inv ctr = counter-screen for OPRM1-OPRD1 inverse agonists: human HTR5A inverse agonism; P47898; HTR5A cell line, luminescence; inhibition, % at 9.3 µM; 340,000 tested, 0.083% active; AID 504634; in the data active = inhibition mostly above about 23%, no sharp cut-off; inactive = mostly below about 18%;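 also: 0% = cells with DMSO and 100% = no-cell wells with DMSO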
MOR-DOR ag = OPRM1-OPRD1 heterodimerization agonism; P35372+P41143; cells, luminescence; activation, % at 9.3 µM; 340,000 tested, 0.3% active; AID 504326; in the data active = activation above about 18%;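 also: 0% = vehicle-treated cells and 100% = reference agonist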
MOR-DOR inv ag-2 = inverse agonist of OPRM1-OPRD1 heterodimerization in HTR5A counter-screen; inhibition, % at 9.3 µM; U2OS counter-screen cells, complementation luminescence; shares compounds with HTR5A inv ctr; 190 tested, under 10 active;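 also: 0% = cells with DMSO and 100% = wells without cells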
HTR5A inv confrm = HTR5A (human) inverse agonism, confirmation | shares compounds with HTR5A inv ctr | 190 tested, under 10 active | inhibition, % at 9.3 µM | HTR5A-expressing cells, luminescence;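 also: 0% = cells with DMSO and 100% = no cells with DMSO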
Starred values were filed as active, the others as inactive; i = inactive; nt = no result shown. Unless noted, no rule for the calls is given here.

SMILES | MOR-DOR inv ag-1 | HTR5A ag | HTR5A inv ctr | MOR-DOR ag | MOR-DOR inv ag-2 | HTR5A inv confrm
COCCn1c(C)cc(/C=C2\NC(=S)N(C)C2=O)c1C | 5.0 | -0.9 | 2.5 | -0.7 | nt | nt
O=C(Nc1ccncc1)C1CC1c1ccccc1 (stereo not drawn) | -0.2 | -1.1 | -3.2 | 0.1 | nt | nt
COc1cc2c(cc1OC)C(c1cccc(OC)c1OC)CC(=O)N2 (stereo not drawn) | 18.8 | -0.3 | 0.9 | -4.3 | nt | nt
Cc1ccc(C(=O)NNC(=O)c2cccc3ccccc23)cc1 | 4.4 | 0.0 | 0.0 | -0.8 | nt | nt
COc1cccc(/C=C/c2ccc3cccc(O)c3n2)c1OC | -13.5 | -8.6 | 31.6* | 2.6 | -67.5 | 11.6
Cc1cc(N2CCN(c3ccccc3)CC2)nc(NCc2ccccc2)n1 | 10.6 | -2.9 | -4.0 | -2.0 | nt | nt
Cc1oc(-c2ccccc2Cl)nc1CS(=O)(=O)CC(=O)NCCc1ccccc1 | -3.7 | 6.0 | -18.4 | 0.6 | nt | nt
CCOc1ccc(S(=O)(=O)n2ccc(C)n2)cc1 | 11.1 | -7.0 | 25.8* | -2.4 | 21.8 | -5.5
Oc1c(C(Nc2ccccn2)c2cccnc2)cc(Cl)c2cccnc12 (stereo not drawn) | -11.5 | -26.0 | 53.7* | 2.2 | 55.5* | 76.7*
CC(=O)N1c2ccccc2-c2nc3ccccc3n2C1C (stereo not drawn) | 17.1 | -8.3 | 32.3* | -3.6 | -8.4 | -0.3
CC(C)CCOc1ccc(C(=O)NCC(c2ccco2)N(C)C)cc1 (stereo not drawn) | -15.8 | 6.1 | -10.7 | 2.5 | nt | nt
Cc1ccc(S(=O)(=O)N2CCC(C(=O)Nc3ccccc3N3CCCC3)CC2)cc1C | -0.4 | 3.0 | -4.5 | 0.1 | nt | nt
O=C(Oc1ccc(Br)cc1C(=S)N1CCCCC1)c1cc([N+](=O)[O-])cc([N+](=O)[O-])c1 | -29.9 | -8.0 | 20.4 | 5.3 | nt | nt
O=C1Nc2ccccc2C1=Nc1ccc(S(=O)(=O)Nc2nccs2)cc1 | -2.6 | 3.7 | -12.9 | 0.6 | nt | nt
CN(C)S(=O)(=O)c1ccc(Cl)c(C(=O)OCC(=O)NC(=O)NC2CCCC2)c1 | -8.2 | 1.1 | 96.2* | 2.1 | -16.5 | 13.6
O=C1C=CC(=C(c2ccc(O)cc2)c2ccc(O)cc2)C=C1 | 19.1 | -14.7 | 41.9* | -5.1 | i | -10.4
CCOC(=O)C1CCN(C(=O)/C=C/c2ccccc2)CC1 | 14.6 | 5.3 | 2.8 | -2.9 | nt | nt
O=C(CC12CCC(CC1)C2)NCc1ccc2c(c1)OCO2 | -8.4 | 1.8 | 27.5* | 1.6 | i | 6.4
COc1ccc2c(CC(=O)N3CCc4ccccc43)coc2c1 | 18.6 | -4.2 | 9.9 | -4.5 | nt | nt
COCCCNC(=O)c1cc(C(=O)c2ccccc2Br)c[nH]1 | 2.2 | -25.8 | 70.8* | -0.4 | -37.5 | -22.9
COc1ccc(/C=N/n2c(-c3n[nH]c4c3CCC4)n[nH]c2=S)c(OC)c1OC | 17.0 | -2.2 | 5.6 | -3.4 | nt | nt
COc1ccc(-n2c(-c3ccc(Cl)cc3)c[nH]c2=S)cc1 | 15.5 | -10.7 | 37.6* | -3.4 | 33.4* | 21.1
CCN1c2ccccc2S(=O)(=O)c2ccccc21 | 17.1 | -9.5 | 34.2* | -3.8 | 2.1 | -4.8
CCOC(=O)c1c(N)n(C2CC(C)(C)NC(C)(C)C2)c2nc3ccccc3nc12 | 17.9 | 2.8 | 37.3* | -3.2 | -15.1 | 1.2
Cc1onc(-c2c(Cl)cccc2Cl)c1NC(=O)N1CCSCC1 | 7.6 | -0.1 | 0.2 | -1.5 | nt | nt
SMILES | MOR-DOR inv ag-1 | HTR5A ag | HTR5A inv ctr | MOR-DOR ag | MOR-DOR inv ag-2 | HTR5A inv confrm
N/C(=N\OC(=O)CCN1C(=O)c2ccccc2C1=O)c1ccccn1 | 3.2 | 2.3 | 47.1* | -0.7 | i | -14.1
CN(C)c1nc(C(=O)Nc2ccccc2)nc(N(C)C)n1 | 5.5 | 2.3 | -1.1 | -0.9 | nt | nt
COc1ccccc1-c1nnc(NC(=O)CCS(=O)(=O)c2ccccc2)o1 | 13.2 | -1.1 | 39.5* | -2.4 | -7.6 | 2.2
Oc1c(C(c2ccccn2)N2CCCCC2)cc(Cl)c2cccnc12 (stereo not drawn) | -42.6 | -9.8 | 28.9* | 8.6 | 6.3 | 5.1
COCc1nnc(NC(=O)c2ccc(S(=O)(=O)N(C)Cc3ccccc3)cc2)o1 | -4.3 | -13.4 | 32.5* | 0.8 | 25.8 | 4.2
CCCC(=O)Nc1ccccc1-c1nnn(CC(=O)Nc2ccc(OCC)cc2)n1 | -11.9 | -2.4 | -15.4 | 1.9 | nt | nt
CCOc1cc(/C=C2\CCC/C(=C\c3cc(Cl)c(O)c(OCC)c3)C2=O)cc(Cl)c1O | 12.9 | -21.0 | 46.1* | -2.6 | i | -20.1
COCCn1c(SCC(=O)NNC(=O)c2cc(Cl)ccc2OC)nnc1-c1ccncc1 | 5.8 | -17.6 | 43.4* | -1.4 | -24.1 | -153.6
Cc1cc(O)c(NC(=S)NC(=O)c2ccc(-c3ccc(Cl)cc3)o2)cc1C | 22.8 | -29.5 | 64.8* | -4.6 | -138.9 | -9.9
CC1CCCC(C)N1CCCNC(=O)Cn1ncc2c3ccccc3n(C)c2c1=O (stereo not drawn) | 10.4 | -1.0 | -54.6 | -2.1 | nt | nt
C=CC[n+]1c(-c2ccc(Cl)cc2Cl)csc1Nc1c(C)n(C)n(-c2ccccc2)c1=O | 30.9 | -7.1 | 35.8* | -6.5 | -11.5 | -7.6
O=C(C[n+]1ccccc1)N/N=C/c1cc(Br)cc(Br)c1O | 25.1 | -11.6 | 41.0* | -5.5 | 5.1 | 34.0
CCCn1nc(NC(=O)C2CCCO2)c2cc3ccc(C)cc3nc21 (stereo not drawn) | 14.7 | 1.0 | -2.5 | -3.0 | nt | nt
COc1cccc(CNC(=O)Cc2ccc(S(=O)(=O)N3CCOCC3)s2)c1 | -12.6 | -14.7 | 38.3* | 1.9 | 49.4* | -4.6
O=C(COC(=O)c1cc([N+](=O)[O-])ccc1N1CCOCC1)NCc1ccc(F)cc1 | 16.1 | -2.6 | -8.1 | -2.3 | nt | nt
COc1ccc(/C=C/C(=O)OCC(=O)Nc2ccc(S(N)(=O)=O)cc2)cc1OC | 14.5 | -0.9 | 8.5 | -2.8 | nt | nt
Cc1nc2ccccc2n1CC(=O)c1ccccc1 | 12.9 | -0.4 | -8.5 | -2.5 | nt | nt
N#CCCN(/N=C/c1cccnc1)C1=NS(=O)(=O)c2ccccc21 | 10.6 | 0.3 | 34.3* | -1.7 | -301.9 | 5.1
COc1ccc(NC(=O)c2ccc(NC(=O)c3nc4nccc(C)n4n3)cc2)cc1 | 2.6 | -2.1 | 36.0* | -0.7 | -9.6 | 13.2
O=C(Nc1cccc(C(=O)Nc2ccccc2F)c1)c1ccccc1 | -64.7 | 0.4 | -6.8 | 11.7 | nt | nt
CCNC(=S)NNC(=S)NCc1ccccc1 | 20.9 | -3.1 | 12.5 | -3.8 | nt | nt
COCCN(C(=O)COC(=O)c1cc(C)oc1C)c1c(N)n(Cc2ccccc2)c(=O)[nH]c1=O | 3.2 | -25.9 | 64.9* | -0.6 | -8.0 | -15.6
CC(C)OC(=O)c1cccnc1N1CCN(c2ccc(F)cc2)CC1 | -26.9 | 1.2 | 1.4 | 5.3 | nt | nt
CCN(CC(=O)Nc1c(F)cccc1F)C(=O)CSc1ccccc1 | 26.1 | 4.8 | 10.1 | -5.4 | nt | nt
